In the supplement of paper PMC10849652:
Targets with a hit are over-represented here; the source holds about 7,900 in all. About 0.6% of all pairs of compound and target were hits.

How the values were obtained:
Assay in all cases: log2 fold change, soluble protein after heating vs DMSO (PISA); higher = thermal stabilisation; K562 cells, 10 uM, 30 min; active = over 0.2 and 3.5 SD of the protein, either way, in both replicates (recomputed)
erlotinib = compound: C#Cc1cccc(Nc2ncnc3cc(OCCOC)c(OCCOC)cc23)c1 [erlotinib]
Summary of the method: (§1)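 Soluble protein was quantified by TMTpro 16plex LC-MS/MS after channel sums were equalised. It was obtained as the supernatant after 21,000xg for 90 min from pooled aliquots of K562 cells (2×10^6 cells/mL, 10 μM compound, 30 min) heated for 3 min across 48°C-58°C and extracted in PBS with 0.5% NP-40 at 4°C. Thermal stability values are relative to control samples and come from duplicates. They are given as log2 fold changes.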

[1] = compound: C/C(=N\NC(=O)C1=CC(=CC=C1)S(=O)(=O)N2CCOCC2)/C3=C(C=CC(=C3)Cl)O
Summary of the method: as §1

[2] = compound: C1=CC(=C(C=C1Cl)C2=NC3=NC=CN=C3C(=N2)NC4=CC=NC=C4)F
Summary of the method: as §1

[3] = compound: C1=CC(=CC=C1C2=NC3=C(N2)C=C(C=C3)C(=O)N)OC4=CC=C(C=C4)Cl
Summary of the method: as §1

[4] = compound: C1=CC2=C(C=CC(=C2)/C=C\3/C(=O)NC(=NCC4=CC=CS4)S3)N=C1
Summary of the method: as §1

[5] = compound: C1=CC2=NC=CN=C2C=C1/C=C/3\C(=O)NC(=O)S3
Summary of the method: as §1

[6] = compound: C1=CC=C(C=C1)C2=NC(=C(N2)C3=CC=NC=C3)C4=CC(=C(C=C4)Cl)O
Summary of the method: as §1

[7] = compound: C1=CC=C2C(=C1)C3=NNC4=CC=CC(=C43)C2=O
Summary of the method: as §1

[8] = compound: C1CCN(C1)C(=O)NC2=CC=CC(=C2)NC3=NC=C(C(=N3)NCCC4=CN=CN4)Br
Summary of the method: as §1

[9] = compound: C1CN(CCC1(CC2=CC=C(C=C2)Cl)N)C3=NC=NC4=C3C=CN4
Summary of the method: as §1

IRAK-1-4 Inhibitor I = compound: C1COCCN1CCN2C3=CC=CC=C3N=C2NC(=O)C4=CC(=CC=C4)[N+](=O)[O-] [IRAK-1-4 Inhibitor I]
Summary of the method: as §1

ibrutinib = compound: C=CC(=O)N1CCC[C@@H](n2nc(-c3ccc(Oc4ccccc4)cc3)c3c(N)ncnc32)C1 [ibrutinib]
Summary of the method: as §1

[10] = compound: CC(=O)c1cnc2ccc(-c3cc(Cl)c(O)c(Cl)c3)nc2c1N[C@H]1CC[C@H](CN(C)C)CC1
Summary of the method: as §1

ralimetinib = compound: CC(C)(C)Cn1c(N)nc2ccc(-c3[nH]c(C(C)(C)C)nc3-c3ccc(F)cc3)nc21 [ralimetinib]
Summary of the method: as §1

[11] = compound: CC(C)(O)CC(=O)NCCn1ccc2ncnc(Nc3ccc(Oc4cccc(C(F)(F)F)c4)c(Cl)c3)c21
Summary of the method: as §1

[12] = compound: CC(C)C1=C2N=C(C=C(N2N=C1)NCC3=CC=CC=C3)NCCCCCCN
Summary of the method: as §1

[13] = compound: CC(C)C[C@@H](C=O)NC(=O)[C@H](CC(C)C)NC(=O)[C@H](CC(C)C)NC(=O)OCc1ccccc1
Summary of the method: as §1

pinometostat = compound: CC(C)N(C[C@H]1O[C@@H](n2cnc3c(N)ncnc32)[C@H](O)[C@@H]1O)[C@H]1C[C@@H](CCc2nc3cc(C(C)(C)C)ccc3[nH]2)C1 [pinometostat]
Summary of the method: as §1

[14] = compound: CC1=C(C(CC(=O)N1)C2=CC=C(C=C2)C(F)(F)F)C(=O)NC3=C(C=C4C(=C3)C=NN4)F
Summary of the method: as §1

[15] = compound: CC1=C(C2=C(C=C1)C(=O)C3=CC=CC=C3N2CCCN)C
Summary of the method: as §1

Measured: log2 fold change

FAM91A1 (UniProt Q658Y4)
Chain of UniProt Q658Y4 (Q658Y4 whole entry, looked up): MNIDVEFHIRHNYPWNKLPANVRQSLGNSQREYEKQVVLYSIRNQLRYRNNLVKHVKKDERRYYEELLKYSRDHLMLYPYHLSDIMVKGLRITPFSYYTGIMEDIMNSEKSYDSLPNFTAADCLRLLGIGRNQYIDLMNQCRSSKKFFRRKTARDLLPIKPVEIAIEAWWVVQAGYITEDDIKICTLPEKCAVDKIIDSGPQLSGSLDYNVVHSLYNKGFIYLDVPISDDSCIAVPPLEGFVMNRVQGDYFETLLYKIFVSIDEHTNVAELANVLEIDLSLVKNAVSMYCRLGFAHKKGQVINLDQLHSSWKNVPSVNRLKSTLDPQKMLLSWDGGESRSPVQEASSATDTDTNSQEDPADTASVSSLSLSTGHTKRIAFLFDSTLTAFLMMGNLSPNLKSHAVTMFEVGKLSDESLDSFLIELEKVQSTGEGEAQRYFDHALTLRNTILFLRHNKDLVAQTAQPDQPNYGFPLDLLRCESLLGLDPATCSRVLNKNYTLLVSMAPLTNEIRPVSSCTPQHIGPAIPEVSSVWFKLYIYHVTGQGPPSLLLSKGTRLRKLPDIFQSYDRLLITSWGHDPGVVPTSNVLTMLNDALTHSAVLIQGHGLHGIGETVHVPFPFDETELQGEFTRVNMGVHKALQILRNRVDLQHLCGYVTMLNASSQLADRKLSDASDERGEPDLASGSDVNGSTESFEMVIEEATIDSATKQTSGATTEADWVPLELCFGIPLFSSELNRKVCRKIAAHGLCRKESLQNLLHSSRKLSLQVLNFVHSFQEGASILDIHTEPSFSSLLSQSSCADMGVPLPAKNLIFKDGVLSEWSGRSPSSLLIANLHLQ
inactive: erlotinib 0.005 | [1] 0.019 | [2] 0.168 | [3] 0.082 | [4] 0.019 | [5] -0.017 | [6] -0.033 | [7] 0.069 | [8] -0.057 | [9] -0.152 | IRAK-1-4 Inhibitor I 0.092 | ibrutinib -0.025 | [10] -0.025 | ralimetinib 0.076 | [11] -0.198 | [12] -0.041 | [13] 0 | pinometostat 0.134 | [14] 0.018 | [15] 0.083

GSR (UniProt P00390)
Chain of UniProt P00390 (P00390 whole entry, looked up): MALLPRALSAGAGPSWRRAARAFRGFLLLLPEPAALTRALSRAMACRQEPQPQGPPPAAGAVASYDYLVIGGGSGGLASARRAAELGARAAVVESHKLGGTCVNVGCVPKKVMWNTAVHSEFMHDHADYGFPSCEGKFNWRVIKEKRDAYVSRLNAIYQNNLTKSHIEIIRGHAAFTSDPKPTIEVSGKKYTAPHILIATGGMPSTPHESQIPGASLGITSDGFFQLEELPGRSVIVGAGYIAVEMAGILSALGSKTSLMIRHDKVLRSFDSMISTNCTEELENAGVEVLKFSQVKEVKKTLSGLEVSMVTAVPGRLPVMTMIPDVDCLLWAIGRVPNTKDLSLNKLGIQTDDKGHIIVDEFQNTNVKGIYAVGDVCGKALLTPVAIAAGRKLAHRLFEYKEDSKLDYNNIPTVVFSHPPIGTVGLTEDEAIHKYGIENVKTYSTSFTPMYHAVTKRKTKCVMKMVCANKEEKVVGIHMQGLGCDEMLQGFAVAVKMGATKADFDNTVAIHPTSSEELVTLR
inactive: erlotinib -0.099 | [1] 0.021 | [2] 0.071 | [3] 0.067 | [4] 0.023 | [5] 0.007 | [6] -0.026 | [7] -0.017 | [8] 0.011 | [9] 0.054 | IRAK-1-4 Inhibitor I 0.037 | ibrutinib -0.005 | [10] -0.011 | ralimetinib -0.021 | [11] -0.015 | [12] 0.082 | [13] 0.023 | pinometostat -0.05 | [14] -0.005 | [15] -0.003

HIKESHI (UniProt Q53FT3)
Chain of UniProt Q53FT3 (Q53FT3 whole entry, looked up): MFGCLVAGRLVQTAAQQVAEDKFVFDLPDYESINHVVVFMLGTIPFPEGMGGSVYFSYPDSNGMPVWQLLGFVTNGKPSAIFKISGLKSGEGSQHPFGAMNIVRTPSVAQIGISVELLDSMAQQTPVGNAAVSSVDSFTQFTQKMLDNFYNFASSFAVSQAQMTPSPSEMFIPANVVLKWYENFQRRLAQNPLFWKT
active: ralimetinib -0.305
inactive: erlotinib 0.004 | [1] 0.1 | [2] 0.017 | [3] 0.003 | [4] 0.073 | [5] 0.02 | [6] -0.002 | [7] -0.03 | [8] -0.056 | [9] 0.009 | IRAK-1-4 Inhibitor I 0.013 | ibrutinib -0.041 | [10] 0.023 | [11] -0.045 | [12] -0.007 | [13] -0.194 | pinometostat 0.062 | [14] -0.043 | [15] 0.061

FANCD2 isoform 1 (UniProt Q9BXW9)
Chain of UniProt Q9BXW9 (Q9BXW9 whole entry, looked up): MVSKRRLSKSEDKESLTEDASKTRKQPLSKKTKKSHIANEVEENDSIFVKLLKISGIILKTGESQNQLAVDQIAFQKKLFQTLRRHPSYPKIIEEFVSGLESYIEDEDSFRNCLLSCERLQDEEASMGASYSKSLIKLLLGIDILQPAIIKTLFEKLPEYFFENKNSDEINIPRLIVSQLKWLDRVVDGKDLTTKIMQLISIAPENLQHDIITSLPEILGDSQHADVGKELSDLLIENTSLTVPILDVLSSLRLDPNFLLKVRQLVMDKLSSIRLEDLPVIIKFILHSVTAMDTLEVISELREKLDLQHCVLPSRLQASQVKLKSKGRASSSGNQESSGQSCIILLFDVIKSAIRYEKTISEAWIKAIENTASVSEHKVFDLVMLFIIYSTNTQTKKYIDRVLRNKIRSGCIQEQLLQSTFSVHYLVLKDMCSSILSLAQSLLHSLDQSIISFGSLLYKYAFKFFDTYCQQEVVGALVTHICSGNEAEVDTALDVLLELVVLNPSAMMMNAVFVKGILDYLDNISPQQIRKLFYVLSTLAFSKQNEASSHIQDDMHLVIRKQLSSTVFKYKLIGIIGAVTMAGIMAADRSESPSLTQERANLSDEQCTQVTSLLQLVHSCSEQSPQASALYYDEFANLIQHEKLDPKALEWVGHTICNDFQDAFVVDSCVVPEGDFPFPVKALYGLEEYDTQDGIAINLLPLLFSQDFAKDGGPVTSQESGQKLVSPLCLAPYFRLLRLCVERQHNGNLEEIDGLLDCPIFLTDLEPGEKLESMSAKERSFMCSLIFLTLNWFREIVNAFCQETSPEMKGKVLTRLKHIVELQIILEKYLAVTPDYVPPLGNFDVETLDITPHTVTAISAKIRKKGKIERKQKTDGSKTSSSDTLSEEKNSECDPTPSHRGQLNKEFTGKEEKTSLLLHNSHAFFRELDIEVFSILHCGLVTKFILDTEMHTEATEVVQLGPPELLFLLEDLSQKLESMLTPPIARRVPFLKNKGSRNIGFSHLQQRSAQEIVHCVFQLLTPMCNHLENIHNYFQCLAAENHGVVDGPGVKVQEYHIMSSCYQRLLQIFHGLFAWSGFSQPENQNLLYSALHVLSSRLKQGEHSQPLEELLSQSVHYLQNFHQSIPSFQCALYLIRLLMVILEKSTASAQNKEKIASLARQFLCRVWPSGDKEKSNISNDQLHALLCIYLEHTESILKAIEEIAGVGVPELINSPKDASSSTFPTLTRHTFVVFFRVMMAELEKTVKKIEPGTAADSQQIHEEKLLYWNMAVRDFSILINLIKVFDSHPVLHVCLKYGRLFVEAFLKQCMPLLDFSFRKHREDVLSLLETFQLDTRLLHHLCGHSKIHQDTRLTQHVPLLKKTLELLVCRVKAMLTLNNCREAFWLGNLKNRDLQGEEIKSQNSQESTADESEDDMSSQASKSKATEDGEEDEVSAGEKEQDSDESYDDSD
active: [12] -0.354 | [15] -0.369
inactive: erlotinib 0.077 | [1] 0.075 | [2] -0.003 | [3] 0.012 | [4] 0.145 | [5] 0.02 | [6] 0 | [7] -0.012 | [8] -0.008 | [9] 0.02 | IRAK-1-4 Inhibitor I -0.002 | ibrutinib 0.025 | [10] -0.155 | ralimetinib -0.082 | [11] -0.029 | [13] -0.266 | pinometostat 0.062 | [14] 0.002

FIS1 (UniProt Q9Y3D6)
Chain of UniProt Q9Y3D6 (Q9Y3D6 whole entry, looked up): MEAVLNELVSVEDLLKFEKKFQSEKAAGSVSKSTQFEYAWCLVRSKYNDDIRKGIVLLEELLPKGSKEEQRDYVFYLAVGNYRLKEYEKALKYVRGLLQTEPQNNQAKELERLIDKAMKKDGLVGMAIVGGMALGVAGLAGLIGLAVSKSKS
inactive: erlotinib 0.013 | [1] 0.066 | [2] 0.015 | [3] 0.01 | [4] -0.034 | [5] 0.024 | [6] -0.025 | [7] 0.02 | [8] -0.06 | [9] 0.09 | IRAK-1-4 Inhibitor I 0.029 | ibrutinib 0.003 | [10] 0.067 | ralimetinib -0.036 | [11] 0.029 | [12] -0.023 | [13] -0.025 | pinometostat -0.074 | [14] 0.004 | [15] -0.031

IDH3A (UniProt P50213)
Chain of UniProt P50213 (P50213 whole entry, looked up): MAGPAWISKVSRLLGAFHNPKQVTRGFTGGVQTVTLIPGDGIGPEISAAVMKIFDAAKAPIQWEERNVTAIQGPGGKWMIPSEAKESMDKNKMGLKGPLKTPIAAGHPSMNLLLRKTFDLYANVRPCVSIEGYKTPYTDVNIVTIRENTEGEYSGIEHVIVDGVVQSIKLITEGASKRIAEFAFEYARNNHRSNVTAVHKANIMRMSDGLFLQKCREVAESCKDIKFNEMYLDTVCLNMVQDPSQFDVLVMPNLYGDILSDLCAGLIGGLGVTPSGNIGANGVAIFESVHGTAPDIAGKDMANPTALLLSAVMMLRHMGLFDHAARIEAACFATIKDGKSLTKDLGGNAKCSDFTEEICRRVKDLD
inactive: erlotinib 0.021 | [1] 0.034 | [2] 0.1 | [3] 0.023 | [4] 0.021 | [5] 0.017 | [6] -0.03 | [7] 0.024 | [8] -0.009 | [9] 0.028 | IRAK-1-4 Inhibitor I 0.033 | ibrutinib 0.021 | [10] -0.008 | ralimetinib -0.085 | [11] -0.044 | [12] 0.034 | [13] 0 | pinometostat -0.029 | [14] 0.008 | [15] 0.015

FKBP3 (UniProt Q00688)
Chain of UniProt Q00688 (Q00688 whole entry, looked up): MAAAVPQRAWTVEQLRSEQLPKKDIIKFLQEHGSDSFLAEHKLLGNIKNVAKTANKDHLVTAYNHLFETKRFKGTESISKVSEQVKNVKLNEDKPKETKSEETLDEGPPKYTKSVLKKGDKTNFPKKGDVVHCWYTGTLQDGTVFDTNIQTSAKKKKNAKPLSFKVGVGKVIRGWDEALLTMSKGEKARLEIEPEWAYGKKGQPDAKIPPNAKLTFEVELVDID
inactive: erlotinib -0.001 | [1] 0.014 | [2] 0.061 | [3] -0.012 | [4] 0.013 | [5] -0.004 | [6] -0.028 | [7] -0.001 | [8] -0.007 | [9] -0.017 | IRAK-1-4 Inhibitor I 0.01 | ibrutinib 0.009 | [10] 0.016 | ralimetinib 0.001 | [11] -0.028 | [12] 0.023 | [13] -0.014 | pinometostat -0.057 | [14] -0.033 | [15] -0.004

GPX4 (UniProt P36969)
Chain of UniProt P36969 (P36969 whole entry, looked up): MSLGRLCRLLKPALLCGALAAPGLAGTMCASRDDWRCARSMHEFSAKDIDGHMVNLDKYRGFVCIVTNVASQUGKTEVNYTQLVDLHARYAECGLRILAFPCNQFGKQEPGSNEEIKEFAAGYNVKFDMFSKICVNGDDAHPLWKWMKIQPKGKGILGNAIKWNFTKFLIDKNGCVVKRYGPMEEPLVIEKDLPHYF
active: [13] -0.462
inactive: erlotinib -0.021 | [1] 0.035 | [2] -0.012 | [3] 0.057 | [4] -0.007 | [5] 0.006 | [6] 0.142 | [7] -0.063 | [8] -0.036 | [9] 0.058 | IRAK-1-4 Inhibitor I -0.026 | ibrutinib 0.065 | [10] -0.005 | ralimetinib 0.01 | [11] 0.003 | [12] 0.099 | pinometostat -0.078 | [14] 0.002 | [15] 0.02
